In PubChem BioAssay (NCATS):
Where “and” joins values, the source holds several entries; their conditions need not be identical. Identical values can stand only once. Records with an inconclusive call do not appear. A call without a number means that no potency is given here. Calls of active or inactive are those of the source. The call rests on the fitted dose curve; in most records, active means well fitted curve in the direction sought with a large enough effect; inconclusive means small, poorly fitted or top-dose-only effect, or another doubt; inactive means no such curve, though single readings can be large; an effect the other way counts as inactive or inconclusive.

Key:
[1] = qHTS Screen of the MIPE 4.0 Collection Against Ewings Sarcoma (TC32) (AID 1259256); further: nearly all actives have a fitted effect of over 45% in size
Procedure, shortened: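 Cells plated in serum-containing RPMI (5% FBS) and treated with compound dilutions for 48 h. Readout luminescent viability; normalization relied on vehicle (no inhibition) and media-only columns (full inhibition).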

[2] = P-glycoprotein substrates identified in KB-3-1 adenocarcinoma cell line, qHTS therapeutic library screen (AID 1346986); further: nearly all actives have a fitted effect of over 60% in size;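 further: potency is for cytotoxicity meaning loss of cell viability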
Procedure, shortened: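 Viability read by CellTiter-Glo after 72 h compound exposure in dose-response of KB-3-1 and KB-8-5-11 (P-gp-high) cells. Hits needed AC50 < 10 uM, >50% maximum response and curve class -1.1 to -2.4. Cherry-picks retested ± tariquidar, including pcDNA/MDR-19 HEK-293 pair.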

[3] = P-glycoprotein substrates identified in KB-8-5-11 adenocarcinoma cell line, qHTS therapeutic library screen (AID 1346987); further: nearly all actives have a fitted effect of over 65% in size
Procedure, shortened: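 Compounds are pinned in dose-response onto KB-8-5-11 cells (500 cells/well, colchicine-free medium) and left 72 h at 37 degree C. CellTiter-Glo luminescence then yields AC50 values.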

[4] = NS1 protein of Zika virus - qHTS assay to identify small molecule inhibitors in human HEK 293 cells (AID 1347053); further: nearly all actives have a fitted effect of over 55% in size
Procedure, shortened: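 Read-out is a two-antibody TR-FRET for ZIKV NS1, normalized between uninfected cells and infected cells. Compound added 1 h before MR766 infection at MOI 0.5; human HEK 293 cells incubated 24 h, 37 C.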

[5] = qHTS of pediatric cancer cell lines to identify multiple opportunities for drug repurposing: Primary screen for TC32 cells (AID 1347089); further: nearly all actives have a fitted effect of over 60% in size
Procedure, shortened: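 Measured quantity: luminescence from CellTiter-Glo, reflecting metabolically active TC32 cells following 48 h of compound. Curves came straight from multi-point titrations, with 8 or 11 points in primary and 11 in confirmatory screening.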

[6] = qHTS of pediatric cancer cell lines to identify multiple opportunities for drug repurposing: Primary screen for DAOY cells (AID 1347090); further: nearly all actives have a fitted effect of over 55% in size
Procedure, shortened: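 Cell viability, CellTiter-Glo luminescence; 500-1,000 cells/well, 8- or 11-point titration, 48 h compound exposure at 37 degrees C, 5% CO2. Controls: DMSO neutral, bortezomib 2.3 µM final as positive.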
Potency means the concentration at half of the fitted maximal effect.

Row | SMILES | Potency [1] | Potency [2] | Potency [3] | Potency [4] | Potency [5] | Potency [6]
1 | CCCCCCCCCCCCc1ccc(S(=O)(=O)Nc2nncs2)cc1 | inactive | inactive | inactive | inactive | inactive | 
2 | Cc1ccc(O)c(C(CCN(C(C)C)C(C)C)c2ccccc2)c1 (configuration not stated) | inactive | inactive | inactive | inactive | inactive | inactive
3 | Cn1cc(C=CC(=O)c2cccc(F)c2)cc1C=CC(=O)NO | 20.9 µM (active) | inactive | inactive | inactive | inactive | 
4 | CC(=O)C1=C(O)C=C2Oc3c(C(C)=O)c(O)c(C)c(O)c3C2(C)C1=O (configuration not stated) | inactive | inactive | inactive | inactive | inactive | inactive
5 | CC(=O)ON=C1C(c2c(O)[nH]c3cc(Br)ccc23)=Nc2ccccc21 | 7.43 µM (active) |  |  |  |  | 
6 | Cc1coc2c1C(=O)C(=O)c1c-2ccc2c(C)cccc12 | inactive | inactive | inactive | inactive | inactive | inactive
7 | CON=C(C(=O)N[C@@H]1C(=O)N2C(C(=O)O)=C(Cn3ccc(=N)n3CCO)CS[C@H]12)c1csc(N)n1 | inactive | inactive | inactive | inactive | inactive | inactive
8 | CCCCCCCCCCCCCCCC(=O)OC[C@@H](NC(=O)C(Cl)Cl)[C@H](O)c1ccc([N+](=O)[O-])cc1 | inactive | inactive | inactive | inactive |  | 
9 | N#Cc1c(NC(=O)c2cccc3ccccc23)sc2c1CCCC2 | 0.235 µM (active) | 0.366 µM (active) | 418 nM (active) and 291 nM (active) | 10.5 µM (active) | 1.04 µM (active) | 0.296 µM (active)
10 | Cc1cc(C(=O)NOCCO)c(Nc2ccc(I)cc2F)n(C)c1=O | inactive | inactive | inactive | inactive | inactive | inactive
11 | COc1ccc(Nc2cc(-c3cnc(N)nc3)nc(N3CCOCC3)n2)cn1 | 5.26 µM (active) | 1.46 µM (active) | 1.48 µM (active) | 16.6 µM (active) | 4.66 µM (active) | 4.69 µM (active)
12 | CON=C(C(=O)N[C@@H]1C(=O)N2C(C(=O)O)=C(CSC(=O)c3ccco3)CS[C@H]12)c1csc(N)n1 | inactive | inactive | inactive | inactive | inactive | inactive
13 | COc1ccc([C@@H]2CNC(=O)C2)cc1OC1CCCC1 | 1.87 µM (active) | inactive | inactive | inactive | inactive | 3.72 µM (active)
14 | CCN(CC)CCCCNc1ncc2c(n1)N(C)C(=O)N(c1c(Cl)c(OC)cc(OC)c1Cl)C2 | 20.9 µM (active) |  |  |  |  | 
15 | OCCN1C[C@H](O)[C@@H](O)[C@H](O)[C@@H]1CO | inactive | inactive | inactive | inactive | inactive | inactive
16 | CN[C@H]1[C@@H](O)[C@@H]2O[C@@H]3O[C@H](C)CC(=O)[C@]3(O)O[C@@H]2[C@@H](NC)[C@H]1O | 1.05 µM (active) | inactive | inactive |  |  | 
17 | CCc1cc(C(C)=NOCc2ccc(C3CCCCC3)c(C(F)(F)F)c2)ccc1CN1CC(C(=O)O)C1 | inactive | inactive | inactive | inactive | inactive | 0.59 µM (active)
18 | COc1cc(CCc2cc(NC(=O)c3ccc(N4C[C@@H](C)N[C@@H](C)C4)cc3)n[nH]2)cc(OC)c1 | 13.2 µM (active) |  |  |  |  | 
19 | CC(=O)N[C@H]1[C@@H]([C@H](O)[C@H](O)CO)OC(C(=O)O)=C[C@@H]1N=C(N)N | inactive | inactive | inactive | inactive | inactive | inactive
20 | CC(C)(C)c1nc2c3cc[nH]c(=O)c3c3cc(F)ccc3c2[nH]1 | 4.18 µM (active) | 7.31 µM (active) | 5.17 µM (active) | inactive |  | 
21 | Cc1noc(-c2ccc(CSCCC(=O)O)cc2)c1NC(=O)OC(C)c1ccccc1Cl (configuration not stated) | inactive | inactive | inactive | inactive | inactive | inactive
22 | N#CC(=Cc1ccc(O)c(O)c1)C(=O)NCc1ccccc1 | 20.9 µM (active) | inactive | inactive |  |  | 
23 | COC(=O)[C@@H]1CC2=CC(=O)CC[C@]2(C)[C@@]23O[C@@H]2C[C@@]2(C)[C@H](CC[C@@]24CCC(=O)O4)[C@@H]13 | inactive | inactive | inactive | inactive | inactive | inactive
24 | O=C(O)CCCCC(CCSCc1ccccc1)SCc1ccccc1 (configuration not stated) | inactive | inactive | inactive | inactive | inactive | 23.5 µM (active)
